Only some compounds are listed: those with a hit (about 11% of all), similar ones and a draw of the others.
AMA1-RON2 inh – disrupts binding of P. falciparum AMA1 to RON2. AlphaScreen AMA1-biotinylated RON2 peptide binding. Potency, µM (titrated, usually from 58.2 µM), inactives show at the top dose activity change, negative = inhibition, actives largely listed as inhibitors. 360,000 tested, 0.2% active. AID 720542;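 note: 0% = vehicle wells and -100% = peptide control; nearly all actives have a fitted effect of over 45% in size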
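AMA1 (3D7) with his tag at 25 nM final met compounds first, then biotinylated RON2 peptide at 25 nM; detection used donor plus acceptor beads, 10 µg/mL apiece, read by AlphaScreen after 30 min at room temperature.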
NS1 inh – blocks influenza NS1 protein function. AID 2326. Potency, µM (series often up to 46.1 µM), for inactives: top-dose activity, positive = more growth. 270,000 tested, 0.4% active; calls by dose curve; note: actives are rising curves; nearly all actives have a fitted effect of over 50% in size
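OD600 was taken as the measure of yeast growth restored by compound in an NS1-expressing S. cerevisiae strain. Cells had been washed out of glucose medium and diluted 1:100 into galactose -URA medium, pH 6.0.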
Pf growth 48h – inhibits P. falciparum growth in the first generation, 48 h; 310,000 tested, 5.9% active; AID 504832; P. falciparum luciferase growth in erythrocytes, 48 h; Potency, µM (top dose mostly 28.7 µM), inactives show at the top dose activity change, negative = inhibition, most hits filed as inhibitors; note: % is set by controls: 0 for no effect and ±100 for the full control effect
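Read-out is firefly luciferase luminescence from an integrated reporter in P. falciparum, so falling signal marks reduced parasite growth. Infected erythrocytes were at 2% hematocrit and 0.1% parasitemia (final) in Albumax-supplemented RPMI 1640.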
Pf growth 96h – P. falciparum growth inhibition at 96 hours. P. falciparum luciferase reporter growth, 96 h. AID 504834. Potency, µM (highest dose often 28.7 µM), for the others: at the highest dose activity change, negative = inhibition, hits mostly inhibitors. 320,000 tested, 6.9% active; note: % is set by controls: 0 for no effect and ±100 for the full control effect
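P. falciparum expressing integrated firefly luciferase grown in erythrocytes (2% hematocrit, 0.05% parasitemia final) with compounds for 96 hours at 37 C, 5% CO2. Growth inhibition read as loss of luminescence after adding luciferase detection reagent.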
Sm TGR block – S. mansoni TGR enzyme inhibition | Q962Y6 | purified TGR, DTNB reduction, TNB absorbance 405 nm | Potency, µM (top dose mostly 114 µM), for inactives: at the highest dose activity change, negative = inhibition, hits mostly inhibitors | 360,000 tested, 3% active; note: % is set by controls: 0 for no effect and ±100 for the full control effect; nearly all actives have a fitted effect of over 60% in size
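TGR 20 nM + NADPH 100 uM (dispensed conc.), cpd preinc 15 min RT; start with NADPH (500 uM addition) then DTNB (15 mM addition). Kinetic TNB absorbance, 405 nm filter. Four-parameter Hill fit across titration.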
* hit, by the source's call; u = inconclusive; x = no result shown; ! = not active in a repeat; [ ] = another dose, or the depositor's remark. Unless noted, calls come from the whole dose curve; as a rule, active = well fitted curve in the direction sought with a large enough effect; inconclusive = small, poorly fitted or top-dose-only effect, or another doubt; inactive = no such curve, though single readings can be large; an effect the other way counts as inactive or inconclusive. Potency is the fitted concentration of half-maximal effect.

SMILES	AMA1-RON2 inh	NS1 inh	Pf growth 48h	Pf growth 96h	Sm TGR block
CN(C)CCN(C(=O)c1ccc2c(c1)CCCC2)c1nc2c(F)cccc2s1	-20%	-10%	7%	-25%	u
CCOC(=O)c1[nH]c(C)c(/C(O)=C2\C(=O)C(=O)N(CCN(C)C)C2c2ccc(C)o2)c1C (stereo not given)	-2%	-13%	3%	-12%	28µM*
O=C(CSc1nncn1-c1cccnc1)N(c1ccccc1)c1ccccc1	6%	-2%	6%	u	-2%
O=c1cc2[nH]c3ccccc3c(=O)n2nc1-c1ccccc1	-8%	-5%	41%	x	-1%
CN(C)c1ccc(C(CN)c2c[nH]c3ccccc23)cc1 (stereo not given)	u	14%	9.3µM*	u	-13%
COc1cc(-c2cc(C(=O)Nc3ccncc3)c3ccccc3n2)cc(OC)c1OC	5%	x	8.3µM*	4.1µM*	3%
Fc1ccc(CNC(=S)NCc2ccccc2)cc1	-4%	-37%	u	u	3%
O=C(CSc1ncnc2c1cnn2-c1ccccc1Cl)N1CCN(C(=O)c2ccco2)CC1	-18%	-11%	-19%	7.4µM*	1%
Cc1ccc(N/N=C/c2ccncc2)cc1	13%	-57%	u	u	50µM*
CCCn1nc(C(=O)Nc2nc(-c3ccccn3)cs2)c2ccccc2c1=O	-13%	x	4.1µM*	4.1µM*	-29%
COc1ccc2c(c1)OC/C(=C/c1cccs1)C2=O	-5%	-14%	281%	2.9µM*	2%
O=C(CN1CCN(Cc2ccccc2)CC1)N/N=C/C=C/c1ccco1	46%	-11%	-7%	u	u
CCCCN(Cc1cc2cc(OC)ccc2[nH]c1=O)C(=O)c1ccccn1	-3%	1%	3%	12%	3%
O=C(C[N+]1(CC#Cc2ccccc2)CCOCC1)c1ccccc1	-1%	x	13µM*	-11%	-30%
Cc1nnc(N2C(=O)c3oc4ccccc4c(=O)c3C2c2ccc(C(C)(C)C)cc2)s1 (stereo not given)	x	x	x	x	4%
CCN1CCN(c2cc(C)c3cc(NC(=O)c4cccs4)ccc3n2)CC1	-7%	1%	2.1µM*	u	1%
O=S(=O)(c1ccccc1)c1nc(-c2ccc(Cl)cc2Cl)oc1N1CCCCCC1	x	x	x	x	1%
COc1cccc(N2C(=O)NC(=O)/C(=C/c3ccc([N+](=O)[O-])s3)C2=O)c1	-17%	-1%	88%	61%	7.9µM*
CCc1cc2cc3c(cc2nc1SCC(=O)OC(C)C)OCO3	0%	2%	-75%	-6%	x
O=C1NC(=O)N(c2ccc(F)cc2)C(=O)/C1=C/c1ccc(N2CCOCC2)cc1	19%	x	-3%	1%	1%
CCCCn1c(=O)n(CC(=O)Nc2ccc(C)c(Cl)c2)c(=O)c2c1ncn2Cc1ccco1	0%	-34%	12µM*	4.7µM*	u
CCOC(=O)NC(c1ccc(C(C)C)cc1)C(Cl)(Cl)Cl (stereo not given)	-13%	-25%	u	u	-16%
CCN(CC)S(=O)(=O)c1ccc2c(c1)CC(C(=O)N1CCCC1)N2C(C)=O (stereo not given)	-7%	1%	-15%	u	4%
CN(CCCC[C@H](CNCc1ccc(-c2ccccc2)cc1)N1C[C@H](c2ccccc2)N(CCc2ccc(Cl)c(Cl)c2)C(=O)C1=O)Cc1ccc(-c2ccccc2)cc1	x	-11%	u	3.7µM*	-31%
Cc1nc(SCC(=O)N(CC(C)C)C2CCS(=O)(=O)C2)c2ccccc2n1 (stereo not given)	12%	x	u	u	-16%
SMILES	AMA1-RON2 inh	NS1 inh	Pf growth 48h	Pf growth 96h	Sm TGR block
CCC(=O)N1CCc2cc(S(=O)(=O)N3CCN(C(=O)c4ccco4)CC3)ccc21	-12%	-5%	u	-14%	0%
CCCNC(=O)C1CCC(Cn2c(=O)c3sccc3n(CC(=O)N(CC)CC)c2=O)CC1 (stereo not given)	x	x	x	x	1%
CCOc1ccccc1OCCC(=O)N1CCN(S(=O)(=O)c2ccccc2[N+](=O)[O-])CC1	-7%	x	12µM*	u	-10%
CCc1cnc2c(c1SCC(=O)Nc1ccc(Cl)cc1)c(=O)n(C)c(=O)n2C	x	x	x	x	5%
O=S(=O)(/C=C/c1ccccc1)N1CCN(c2nc(-c3ccccc3)nc3ccccc23)CC1	-2%	x	u	12µM*	5%
COC(=O)c1c(NC(=O)C2COc3ccccc3O2)sc2c1CCN(C(C)=O)C2 (stereo not given)	15%	19%	u	u	5%
O=C(/C=C/c1ccccc1)/C=C/c1ccccc1	-4%	-37%	-25%	u	25µM*
Cc1oc(-c2ccccc2F)nc1CS(=O)CC(=O)NC(C)C (stereo not given)	x	x	x	x	14µM*
Cc1cccn2c(=O)c(/C=C(\C#N)C(=O)NC3CCS(=O)(=O)C3)c(Oc3ccccc3Cl)nc12 (stereo not given)	13%	-20%	4.7µM*	u	-26%
Cc1cccc(NC(=O)c2nc(S(C)(=O)=O)ncc2Cl)c1	x	x	x	x	4.5µM*
Cc1ccc(OCc2nc(-c3ccc(C(=O)N4CCN(c5cccc(C(F)(F)F)c5)CC4)cc3)oc2C)cc1	x	x	x	x	11%
Cc1ccc(C(C)C)c(OCC(O)CN(C)Cc2ccccc2)c1 (stereo not given)	-17%	3%	x	2.1µM*	-2%
CCN(C(=O)/C=C/c1ccccc1)C1CCCCC1	11%	1%	84%	13µM*	3%
CCOC(=O)/C(=C/c1ccc(N2CCC(c3ccccc3)=N2)cc1)C(C)=O	-6%	-1%	202%	221%	-35%
CNc1ccc(Br)cc(C(=O)/C=C/c2ccc(Cl)cc2Cl)c1=O	-22%	3%	u	u	3.5µM*
C=CCNC(=O)c1onc(CSc2ccccn2)c1C(=O)NCC=C	9%	-4%	-12%	3%	7%
CCCCOc1cccc(C2c3c(-c4cc(C)ccc4O)n[nH]c3C(=O)N2CCOC)c1 (stereo not given)	x	x	x	x	8%
O=CNn1cnc2c(oc3nc(-c4ccccc4)cc(-c4ccco4)c32)c1=O	-12%	x	23%	40%	40µM*
CCC1CCCCN1C(=O)CCNC(=O)Cn1cnc2ccccc2c1=O (stereo not given)	-4%	16%	-2%	23%	-1%
CC(C)(C)NC(=O)C(c1ccco1)N(C(=O)Cn1nnc(-c2ccc(F)cc2)n1)c1cccc(F)c1 (stereo not given)	-9%	-33%	u	-3%[5.75 µM]	-2%
CCOC(=O)c1sc(N2C(=O)c3oc4ccc(C)cc4c(=O)c3C2c2ccccc2F)nc1C (stereo not given)	x	x	x	x	-4%
COc1ccc(C(=O)COC(=O)CCCC(=O)Nc2ccc(C(C)=O)cc2)cc1	x	x	x	x	0%
